# Data published in publication PMC12431657, “Discovery and mechanistic insights of dibenzoylmethane as a broad spectrum inhibitor of coronavirus” (PLOS Pathogens, 2025).
# Test system: HCoV-OC43
# Design: species or system RD
# Conditions: 24 h, 10 µM; inhibitor
row,Structure (SMILES),OC43 Inhibition rate
1,"Cc1c([C@H](C)[C@@H]2NC[C@@H](C)C[C@H]2O)ccc2c1C[C@H]1[C@H]2CC=C2C[C@@H](O)CC[C@@]21C [Veratramine, veratramine]",77.2
2,C=C1C(=O)O[C@@H]2[C@H]3O[C@]3(C)CC/C=C(\C)CC[C@@H]12 [Parthenolide],36.9
3,"CC1=C[C@]23C(=O)[C@@H](C=C(COC(=O)c4ccccc4)[C@@H](O)[C@]2(O)[C@H]1OC(=O)c1ccccc1)[C@H]1[C@@H](C[C@H]3C)C1(C)C [Ingenol 3,20-dibenzoate, ingenol 3,20-dibenzoate]",82.9
